# High-throughput results deposited in PubChem by National Center for Advancing Translational Sciences (NCATS).
# In the library only some 7.8% were active in any assay of this set; here they are far more common.
# Vaccinia Venus: vaccinia inhibition (Venus reporter); Vaccinia virus Venus reporter expression, fluorescence; Potency, µM (doses to about 36.5 µM), for the others: at the top dose activity change, negative = inhibition, actives largely listed as inhibitors; AID 720580; 0.46% of 330,000 active; calls by dose curve; tested in A549 cells; also: potency is read from the fitted curve at half-maximal effect; nearly all actives have a fitted effect of over 30% in size
# Marburg entry inh: Marburg virus entry inhibition | 1.8% of 300,000 active | Marburg virus pseudotyped entry inhibition, cell reporter | Potency, µM (highest dose often 37.8 µM), without a hit: at the highest dose activity change, negative = inhibition, hits mostly inhibitors; calls by dose curve; tested in HEK293 cells; also: potency is read from the fitted curve at half-maximal effect
# HCV inhibitor: HCV inhibition. Huh7.5.1 HCVcc-Cre infection, luciferase reporter, 44 h. Potency, µM (highest dose often 41.8 µM), for the others: at the highest dose activity change, negative = inhibition, hits mostly inhibitors. 3.4% of 340,000 active. AID 651820; active = well fitted inhibition curve with a large enough effect; inconclusive = small, poorly fitted or top-dose-only effect, or another doubt; inactive = no such curve, though single readings can be large or run the other way; also: potency is read from the fitted curve at half-maximal effect
#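 Luciferase read-out (15 sec integration) after a 15 min room-temperature substrate step quantifies HCVcc-Cre infection. Cells, 1,000 per well, had compound added 4 h post-plating, then virus at ~0.5 moi, and were cultured 44 h.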
# LASV entry inh: Lassa virus entry inhibition; Lassa virus pseudotype entry inhibition, cell reporter; Potency, µM (titrated, usually from 37.9 µM), without a hit: top-dose activity change, negative = inhibition, hits mostly inhibitors; 1.2% of 300,000 active; AID 540256; calls by dose curve; tested in HEK293 cells; also: potency is read from the fitted curve at half-maximal effect; nearly all actives have a fitted effect of over 50% in size
# HCMV antiviral: human cytomegalovirus inhibition; HFF cells, HCMV-luciferase reporter, 72 h; active compounds read low; activity change, negative = inhibition, % at 57.5 µM; 4.5% of 410,000 active; AID 1259415; in the data active = activity change below about -60%; inconclusive = no clear call, values can overlap the other calls; inactive = above about -39%
#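 Cell-based, HFFs, 1000 cells/well, 16 h 37C; cpds in DMSO + HCMV-luc, MOI 1 PFU/cell; 72 h 37C; OneGlo luminescence after 5 min RT; norm. to buffer vs Salinomycin 10uM.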
# Vaccinia mCherry: vaccinia inhibition (mCherry reporter). AID 720579. 0.63% of 310,000 active. Vaccinia virus mCherry reporter infection, fluorescence. Potency, µM (titrated, usually from 36.5 µM), without a hit: top-dose activity change, negative = inhibition, most hits filed as inhibitors; calls by dose curve; tested in A549 cells; also: potency is read from the fitted curve at half-maximal effect; nearly all actives have a fitted effect of over 35% in size
# An asterisk follows results filed as active; i = inactive; ? = inconclusive; · = no result given; ! = repeats disagree; [ ] = dose if it differs, or a comment. % is scaled to controls: 0 for no effect and ±100 for the full control effect.
SMILES,Vaccinia Venus,Marburg entry inh,HCV inhibitor,LASV entry inh,HCMV antiviral,Vaccinia mCherry
COc1ccccc1Nc1nc(NCCC(C)C)nc(N)c1[N+](=O)[O-],·,·,12.6µM*,·,?,·
O=C(Nc1cc(Cl)cc(Cl)c1)c1ccc(F)c(S(=O)(=O)NCc2ccccc2Cl)c1,-20.8%,·,·,-17.7%[46.1 µM],-98.5*,-22.9%
Cc1nc(NC(=O)c2ccccc2)sc1-c1csc(NCc2ccccc2)n1,-19.6%,?,?,-23.7%,?,?
O=C(CSc1cn(CC(=O)N2CCOCC2)c2ccccc12)Nc1ccccc1F,-10.2%,·,·,18.4%[46.1 µM],-37.6,-8.4%
Cc1ccc(O)c(CNc2cnc3ccccc3c2)c1,-23.7%,?,?,?,64.0,12.6µM*
Cc1ccc(-c2nc(C#N)c(NCC3CCCO3)o2)cc1 (stereo not given),-4.1%,1.4%[46.1 µM],-10.1%,·,55.8,-7.3%
Cc1cc(NCc2ccccc2)n2ncc(-c3ccccc3)c2n1,8.8%,?,?,?,11.1,12.1%
CCOC(=O)/C=C1\CN(Cc2cc(OC)c(OC)c(OC)c2)S(=O)(=O)c2ccccc21,?,·,3.16µM*,·,?,-1.8%
CCOC(=O)C1(CCOc2ccccc2)CCN(Cc2cccc(OCCO)c2)CC1,-9.0%,?,-23.2%,-17.3%,61.8,-16.9%
Cc1ccc(C)c(NC(=O)CN(C)C(=O)c2cccc(S(=O)(=O)N3CCN(Cc4ccccc4)CC3)c2)c1,-16.1%,?,5.62µM*,?,?,-2.5%
Cc1ccc(Cn2c(CNS(=O)(=O)c3c(C)cc(C)cc3C)nc3cccnc32)cc1,-15.7%,·,·,4.8%[46.1 µM],74.3,-23.2%
Cc1c(Cl)cccc1NC(=S)NCCc1ccc(Cl)cc1,-27.9%,?,10µM*,?,-86.2*,-11.5%
O=C(N/N=C/c1ccc[nH]1)c1ccccc1[N+](=O)[O-],-7.0%,27.1%,19.6%,?,?,-14.7%
CCCCCn1c(=O)[nH]c2cc(C(=O)NCCCN3CCCCC3)ccc2c1=O,·,?,10µM*,-25.2%,30.2,·
NC1=C(Cl)C(=O)c2ccc(S(N)(=O)=O)cc2C1=O,0.501µM*,2µM*,0.562µM*,?,-100.5*,?
CCN(CC)CCNC(=O)c1cnn(-c2nccc(-c3cc4ccccc4o3)n2)c1C,-3.8%,·,·,·,·,-14.4%
Cc1cc(F)ccc1S(=O)(=O)Nc1ccccc1C(=O)Nc1ccccc1-c1nc2ccccc2[nH]1,?,?,7.94µM*,11.2µM*,·,?
COc1ccc2cc(C(C)C(=O)Nc3cccc(S(=O)(=O)N(C)C)c3)ccc2c1 (stereo not given),?,?,25.1µM*,?,-28.5,-22.3%
Cc1nnc(N2CCN(c3ccc(Cl)cc3)CC2)c2c1nnn2Cc1ccc(F)cc1,-16.7%,0.1%[46.1 µM],·,23.3%[46.1 µM],23.6,-20.3%
Clc1cccc(CN2CCN(Cc3ccco3)CC2)c1,-12.4%,-3.1%,15.6%,?,4.9,-8.1%
CN(CCC#N)C(=O)CSc1ncnc2sc(-c3ccccc3)cc12,·,-24.4%,?,3.3%,-5.1,·
c1ccc(-c2cc3ccccc3nc2N2CCCC2)cc1,-12.6%,-0.8%,?,3.0%,-61.4*,·
Cc1cccc(C(=O)NC2CCN(C(=O)Nc3ccccc3C)CC2)c1,-18.6%,·,23.9%,·,-102.9*,12.5%
CCOCCCn1c(=N)c(C(=O)NCc2cccnc2)cc2c(=O)n3cc(C)ccc3nc21,-8.6%,5.2%[46.1 µM],·,-3.3%[46.1 µM],-66.6*,-0.8%
CCC1CCCCN1C(=O)CCCOc1ccccc1 (stereo not given),-7.8%,24.9%,-0.1%,?,-18.7,-13.4%
SMILES,Vaccinia Venus,Marburg entry inh,HCV inhibitor,LASV entry inh,HCMV antiviral,Vaccinia mCherry
COc1cccc2c1C(=O)c1c(O)c3c(c(O)c1C2=O)C[C@@](O)(C(=O)CO)C[C@@H]3OC1CC(N)C(O)C(C)O1 (stereo not given in full),i,0.501µM*,1µM*,?,-99.3*,427.2%
CC(=O)Oc1ccc2c(=O)oc(-c3ccccc3)nc2c1,-3.8%,23.1%[46.1 µM],3.5%,-0.3%[46.1 µM],26.5,i
CN1CCN(Cc2cc(Cl)c3cccnc3c2OC(=O)c2cccs2)CC1,?,?,?,-21.8%,?,11.2µM*
COc1ccc(NC(=O)CSc2nc3c([nH]c4ccccc43)c(=O)n2-c2ccccc2)c(OC)c1,-18.2%,·,·,-29.1%[46.1 µM],-10.1,i
Cc1ccc(C(=O)COC(=O)CCN2C(=O)C3C4C=CC(C5CC45)C3C2=O)cc1 (stereo not given),-22.6%,11.6%[46.1 µM],33.5%,17.5%[46.1 µM],?,-5.3%
CCC(=NCCN1CCOCC1)c1c(O)n(-c2ccccc2C)c(=O)[nH]c1=O,-7.5%,4.8%[46.1 µM],-0.4%,-5.2%,21.9,-14.7%
COc1ccc(Br)c(Cn2c(C)c(C(=O)N(C)Cc3ccc(F)cc3)sc2=O)c1,-1.7%,·,·,·,-85.0*,1.0%
CCOc1cc(NC(=O)c2ccco2)c(OCC)cc1NC(=O)COc1ccccc1C,·,?,?,-21.5%,?,·
CNc1sc(C(=O)c2ccccc2F)c(N)c1-c1nc2ccccc2s1,·,-27.4%,12.6µM*,-0.6%,33.4,·
Cc1cc2c(=O)n(C)c(SCC(=O)Nc3ccccc3)nc2s1,-1.0%,23.3%[46.1 µM],-18.6%,·,-61.3*,4.1%
CN1CCN(c2c(/C=N/O)c3ccccc3n2C)CC1,-6.9%,9.0%[46.1 µM],-17.8%,17.4%[46.1 µM],·,-5.6%
CC(C)NC(=S)N1CCN(C/C=C/c2ccccc2)CC1,-12.9%,0.1%[46.1 µM],-10.2%,-3.6%,-35.3,-5.9%
Cc1cc(C)c2nc(N(CCCN(C)C)C(=O)c3ccc4c(c3)CCCC4)sc2c1,-18.6%,?,7.08µM*,11.2µM*,?,-9.6%
Cc1c(C)n(Cc2ccccc2)c2ccc(C(=O)OCCCN(C)C)cc12,-20.1%,10µM*,?,?,-62.6*,-7.7%
COCCCn1c(SCC(=O)Nc2ccc(F)cc2)nc2c(sc3ccccc32)c1=O,-11.4%,·,·,14.6%[46.1 µM],0.6,-2.2%
COc1cc(NC(=O)c2noc3c2CCc2ccccc2-3)cc(OC)c1OC,-14.2%,-17.5%[46.1 µM],·,-18.2%[46.1 µM],-15.9,-23.7%
Cc1nn(C)c(C)c1NC(=O)COc1ccc(Cl)cc1Br,-20.1%,?,?,?,-93.1*,?
Cc1ccc2[nH]c3c(=O)n(CC(=O)N(C)c4cc(Cl)ccc4C)ncc3c2c1,-24.2%,·,·,7.6%[46.1 µM],-22.2,?
Cc1c(C(=O)c2ccccc2)oc2ccc3ccccc3c12,4.5%,?,?,?,104.2,-8.1%
O=C1NC(=O)N(c2ccccc2)C(=O)/C1=C\C=C\c1ccccc1,-8.3%[7.34 µM],0.8%[46.1 µM],?,-1.9%,41.4,i[7.34 µM]
CCc1ccc(CN(C(=O)COc2c(C)cccc2C)C2CCS(=O)(=O)C2)cc1 (stereo not given),·,·,-21.2%,·,-108.7*,·
CC(OC(=O)c1cc(Br)ccc1O)C(=O)NC1(C#N)CCCCC1 (stereo not given),-18.6%,2.7%,?,-19.1%[46.1 µM],-5.2,i
O=C1c2ccc3c4c(ccc(c24)C(=O)N1CCCCO)C(=O)N(CCCCO)C3=O,·,·,7.08µM*,·,-99.7*,·
COc1cccc(NC(=O)C2=COC3=NC(=O)N(Cc4ccccc4)CCN23)c1,·,·,·,·,-38.3,·
